From PubChem BioAssay AID624126 (The Scripps Research Institute Molecular Screening Center, 2012)
Screen size: about 360,000 compounds; about 1,400 (0.39%) were called active. Only a selection was taken, and actives are over-represented in it overall. A number with no mark means an inactive call.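 The calls were made as follows: active = activation above its plate's cutoff, the mean activation of sample wells plus 3 SD; inactive = the rest.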

These compounds were tested against Muscarinic acetylcholine receptor M4 (Homo sapiens) (UniProt P08173) (assay: CHRM4 PAMs potentiating acetylcholine calcium signal – CHO-K1 cells, Fluo-8 calcium fluorescence, primary screen (AID 624126)). Details: CHO-K1 hM4/Gqi5, Fluo-8 calcium fluorescence, ACh EC20; at 3 µM; hits give high values; 0% = ACh EC20, 100% = maximal ACh.
Chain of Muscarinic acetylcholine receptor M4 (Homo sapiens) (P08173 whole entry, looked up): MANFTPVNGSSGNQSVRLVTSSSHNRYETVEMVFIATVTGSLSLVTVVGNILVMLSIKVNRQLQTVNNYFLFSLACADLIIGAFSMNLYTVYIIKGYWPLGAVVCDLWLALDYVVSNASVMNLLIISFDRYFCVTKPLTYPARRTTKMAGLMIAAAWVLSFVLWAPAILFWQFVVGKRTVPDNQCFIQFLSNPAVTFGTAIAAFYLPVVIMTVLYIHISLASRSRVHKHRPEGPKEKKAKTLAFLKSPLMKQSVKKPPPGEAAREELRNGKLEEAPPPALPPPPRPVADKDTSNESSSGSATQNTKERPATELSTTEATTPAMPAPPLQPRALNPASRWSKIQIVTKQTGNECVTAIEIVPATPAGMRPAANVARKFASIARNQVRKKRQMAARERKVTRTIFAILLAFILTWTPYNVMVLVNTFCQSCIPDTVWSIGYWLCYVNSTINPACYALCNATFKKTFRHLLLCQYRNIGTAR
For `Cc1c(C=O)c2ccccn2c1C(=O)c1ccncc1`, the activation was 30.8% (active).
`COc1ccc(C(C(=O)NCC2CCCO2)N(C(=O)Cn2nnc3ccccc32)c2ccc(NC(C)=O)cc2)cc1OC` (configuration not stated) was tested, and the activation was 6.34%.
`COc1ccc2c(-c3ccccc3)cc(SCC(=O)N(C)C3CCS(=O)(=O)C3)nc2c1` (configuration not stated) was tested, and the activation was -1.12%.
For `OC[C@@H]1CN(Cc2ccc(Cl)cc2)C[C@H](n2cnc3c(NCc4ccncc4)ncnc32)O1`, the activation was -0.98%.
For `CC(=O)NCC(=O)N(C)C(C(=O)Nc1ccc2c(c1)OCCO2)c1ccccc1` (configuration not stated), the activation was 16.8% (active).
`Cc1ccccc1CCNC(=O)C1CCC(=O)N(Cc2ccc(Cl)cc2)C1` (configuration not stated) was tested, and the activation was -4.94%.
`c1ccc2c(c1)OCC(c1nn3cnnc3s1)O2` (configuration not stated) was tested, and the activation was 13.1%.
For `Cc1ccc(S(=O)(=O)N2CCN(C(=O)CSc3cc(C)ccc3C)CC2)c(C)c1`, the activation was 18.8% (active).
In the case of `O=C(Nc1ccccc1-c1ccccc1)c1ccccc1[N+](=O)[O-]`, the activation is reported as -0.05%.
In the case of `Cn1cc(CN2CCCCC2c2ccccn2)c(-c2ccc3c(c2)OCCO3)n1` (configuration not stated), the activation is reported as 5.23%.
`CN(c1ccc2nc3ccccc3c(=O)n2n1)C1CCCCC1` showed an activation of 11.4%.
Compound `COc1cc(CCC(=O)OCC(=O)Nc2cccc(S(N)(=O)=O)c2)cc(OC)c1OC` has an activation of 1.58%.
`COc1ccc(-n2c(C)cc(C(=O)CN3C(=O)NC4(CCc5ccccc54)C3=O)c2C)cc1` (configuration not stated) showed an activation of -7.44%.
In the case of `O=C(NCc1ccc2c(c1)OCO2)c1c(-c2ccsc2)sc2ccccc12`, the activation is reported as -3.52%.
For `CCOc1ccc(-n2c(SCC(=O)Nc3cc(C(=O)O)ccc3Cl)nc3ccccc3c2=O)cc1`, the activation was 17.1% (active).
Compound `O=C(COC(=O)c1ncc(Cl)c(Cl)c1Cl)NCc1ccccc1` has an activation of 16.7%.
In the case of `CSc1nc(C)cc(SC(C(C)=O)C(=O)Nc2ccccc2)n1` (configuration not stated), the activation is reported as 22.6% (active).
For `O=C1CCCCC1Sc1ccc(Cl)cc1[N+](=O)[O-]` (configuration not stated), the activation was -0.97%.
With `CCS(=O)(=O)Nc1cccc(-c2cc(-c3ccccc3)c3cc(C)ccc3n2)c1` the activation was -23%.
In the case of `CCCC[C@@H]1CN=C(N)N1CCc1cc(C(F)(F)F)cc(C(F)(F)F)c1`, the activation is reported as -12.2%.
In the case of `Cc1ccccc1OCC(=O)N(Cc1cccc(F)c1)C1CCS(=O)(=O)C1` (configuration not stated), the activation is reported as 0.66%.
Work on `COc1cccc(CNCCc2c[nH]c3ccccc23)c1OCc1ccccc1F` yielded an activation of -8.42%.
`Cc1cc(OC(C)C(=O)Nc2ccc(S(=O)(=O)Nc3onc(C)c3C)cc2)cc(C)c1Cl` (configuration not stated) gave an activation of -0.5%.
`COc1ccc(CCNC(=O)COC(=O)c2ccc[nH]c2=O)cc1` was tested, and the activation was 11.3%.
For `Cc1cc(Br)cn2c(Cc3ccsc3)c(-c3ccc(C#N)cc3)nc12`, the activation was -5.22%.
Compound `COCCNc1ncnc2c1ncn2[C@H]1CN(CCN2CCOCC2)C[C@@H](CO)O1` has an activation of -3.76%.
`COc1ccc(CSc2nnnn2-c2ccc(O)cc2)cc1F` gave an activation of -3.48%.
With `COc1ccc(CC(=O)N2N=C(C)CC2(O)C(F)(F)F)cc1` (configuration not stated) the activation was 24% (active).
`Cc1ccc2nc(-c3ccncc3)cc(C(=O)Nc3ccncc3)c2c1` was tested, and the activation was 20.7% (active).
Compound `C/C(CC(=O)Nc1ccc(C)cc1C)=N\NC(=O)C(C)C` has an activation of 2.54%.
Compound `O=C(Cn1c(=O)n(Cc2ccco2)c(=O)c2ccccc21)NCC1CCCO1` (configuration not stated) has an activation of 5.16%.
With `CN(C(=O)COC(=O)c1cc(-c2ccco2)nc2ccccc12)C1CCS(=O)(=O)C1` (configuration not stated) the activation was -1.7%.
`O=C(CCN1C(=O)c2ccccc2C1=O)NCCCn1ccnc1` gave an activation of 8.67%.
With `COc1ccccc1Nc1ncc(C(C)=O)c(C)n1` the activation was 2.09%.
Compound `CCOc1cc(C)c(Cl)cc1S(=O)(=O)n1nnc2ccccc21` has an activation of 6.7%.
For `O=C(NCCCn1ccnc1)/C(=C\c1ccccc1F)NC(=O)c1ccccc1`, the activation was -3.09%.
With `CCN1CN(Cc2ccccc2)CNC1=S` the activation was 10.7%.
With `CCn1c(SC(C)C(=O)Nc2ccc(N3CCOCC3)cc2)nnc1-c1ccco1` (configuration not stated) the activation was 1.69%.
For `COC(=O)c1ccc(OC(=O)c2nn(C)cc2Cl)c(OC)c1`, the activation was 22% (active).
`O=C(CCNC(=O)c1ccccc1Cl)NN=Cc1ccco1` showed an activation of 3.05%.
With `Cc1cc(C)c(S(=O)(=O)c2ccccc2)c(OC(=O)c2c(F)cccc2Cl)n1` the activation was 1.34%.
`O=C(NCc1ccccc1Cl)C(=O)NCC1CCCN1S(=O)(=O)c1cccs1` (configuration not stated) gave an activation of -2.08%.
Work on `COCCn1c(SCC(=O)Nc2ccccc2F)nc2c(c1=O)SCC2` yielded an activation of 1.76%.
`CCc1nnc(NS(=O)(=O)c2ccc(NC(=S)NC(=O)/C=C/c3cccs3)cc2)s1` showed an activation of -0.35%.
Compound `CC(C)(C)C(=O)Nc1ccc(-c2cn3cccnc3n2)cc1` has an activation of 1.07%.
`CCOc1ccc(NS(=O)(=O)c2ccc(C(=O)NCC3CCCO3)cc2)cc1` (configuration not stated) showed an activation of -2.16%.
With `COCCNc1ncnc2c1ncn2[C@H]1CN(Cc2ccc(OC)cc2)C[C@@H](CO)O1` the activation was 16.3% (active).
`COc1ccc(CCNC(=O)CCn2c(=O)oc3ccccc32)cc1OC` showed an activation of 5.54%.
`Cc1c(C(=O)NNC(=O)c2ccncc2)oc2ccccc12` showed an activation of 5.49%.
Compound `Cc1ccc(-c2cc(C(=O)NCc3cn(C)nc3C)c3cc(Br)ccc3n2)cc1` has an activation of -8.1%.
`CCCCc1ccc(NC(=S)N2CCCC(CO)C2)cc1` (configuration not stated) gave an activation of 0.72%.
For `CC(Sc1ncnc2c1cnn2-c1ccccc1)C(=O)Nc1ccc(N2CCOCC2)cc1` (configuration not stated), the activation was 23.6% (active).
With `Cc1cnc(C(=O)N2CCCC(N3CCN(c4ccccc4F)CC3)C2)cn1` (configuration not stated) the activation was 6.32%.
Compound `Cc1ccc(N(C(=O)c2ccc(CN3CCOCC3)o2)C(C(=O)NCCC(C)C)c2cccs2)c(C)c1` (configuration not stated) has an activation of 9.68%.
`O=C(c1[nH]ncc1-c1ccc(Cl)cc1)C1CO1` (configuration not stated) gave an activation of -6.34%.
With `COc1ccc(NC(=O)CCCC2CCCCC2)c(OC)c1` the activation was 21.1% (active).
Work on `O=C(CN1CCCC1)Nc1sc2c(c1C(=O)Nc1ccccc1)CCCC2` yielded an activation of 0.04%.
